From PubChem
HSP90 inh: HSP90 inhibitors, primary screen, cell lysate, luminescence. Rabbit reticulocyte lysate, luciferase refolding luminescence, 3 h. inhibition, % at 5.6 µM. Heat shock protein HSP 90 (rabbit reticulocyte lysate; luciferase refolding). AID 1789, 2009. actives 0.91% (n = 290,000);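 active = inhibition above the screen-wide mean plus 3 SD, computed separately per campaign, cut at about 16% in these data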;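 also: inhibitors lower the luminescence because luciferase stays unfolded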
TWEAK Fn14 block: inhibitors of TWEAK-Fn14 signaling, primary screen, luciferase reporter cells, uHTS; AID 1159606, 2016; TWEAK-stimulated Fn14 reporter cells, luciferase luminescence, 8 h; inhibition, % at 10 µM; actives 2% (n = 360,000); in the data active = inhibition above about 50%
EBV LMP1 NFkB: EBV LMP1-driven NF-kappaB luciferase reporter inhibitors, primary screen, cell-based, luminescence, single point. LMP1-induced NF-kappaB luciferase reporter cells. inhibition, % at 12.5 µM. actives 0.69% (n = 350,000); in the data active = inhibition above about 41%
aDG glyco act: activators of alpha-DG glycosylation, primary screen, uHTS, Pro5-aDG cells, AlphaScreen; alpha-DG glycosylation AlphaScreen (IIH6); 0% Pro5, 100% B10-LARGE cell signal; activation, % at 10 µM; actives 0.22% (n = 360,000); AID 624168, 2012;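 active = activation of at least 8% versus controls, or a plate z-score of at least 8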;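 also: Pro5 are CHO cells carrying HIG-tagged alpha-DG that lacks glycosylation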
LGR2 antag: inhibitors of bursicon-induced LGR2 CRE-luciferase signal, primary screen, cell-based, HEK293, CRE-luciferase reporter, bursicon stimulation. bursicon-stimulated, 4 h. AID 720647, 2013. Drosophila bursicon receptor LGR2 (rickets). actives 0.35% (n = 380,000). inhibition, % at 9.99 µM;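 active = drop in luminescence signal, shown as inhibition above about 50% in the replicate tests, limit read from the data, passing the limit was not always enough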;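 also: agonist challenge used bursicon conditioned medium at about half maximal strength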
TROY NFkB inh: inhibitors of TROY-driven NF-kB signaling, primary screen, Q293 LMP1-TROYcd cells, NF-kB luciferase, uHTS; Q293 LMP1-TROYcd NF-kB luciferase reporter, 4 h; inhibition, % at 10 µM; AID 1347056, 2019; actives 0.98% (n = 360,000);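 active = compounds whose plate-normalised and pattern-corrected inhibition of the luciferase reporter signal at the single screening dose is 50% or more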
Hits are given with their value; i = inactive; ? = inconclusive; nt = not tested or not shown. Most compounds without a hit are left out; they make up all but 2.6% or so of the library.

SMILES	HSP90 inh	TWEAK Fn14 block	EBV LMP1 NFkB	aDG glyco act	LGR2 antag	TROY NFkB inh
CCn1cc(Cl)c(C(=O)N2N=C(c3ccc4ccccc4c3)CC2c2ccccc2O)n1 (stereo not drawn)	i	72	i	i	i	i
C#CCn1cc(/C=N/Nc2nc3ccccc3[nH]2)c2ccccc21	i	53	i	i	i	i
COc1ccc(C(=O)NCCn2cc(SCC(=O)Nc3cc(C)on3)c3ccccc32)cc1OC	i	i	i	i	nt	i
CCC(=O)Nc1ccc2c(c1)OC[C@H](C)N(C(=O)C1CCC1)C[C@@H](C)[C@@H](OC)CN(C)C2=O	nt	nt	nt	nt	i	nt
O=[N+]([O-])c1cc(CN2CCN(c3ccccc3)CC2)c(O)c2ncccc12	i	i	80	i	i	i
OC[C@@H]1[C@@H](c2ccccc2)C2(CN(CC3CCOCC3)C2)N1Cc1nccs1	nt	nt	nt	nt	i	nt
O=C(NC12CC3CC(CC(C3)C1)C2)N1CCN(c2nc(-c3ccccc3)cs2)CC1	i	71	i	i	nt	nt
O=C(N/N=C/c1cccc([N+](=O)[O-])c1)c1cccc(Br)c1	i	i	i	i	i	i
C[C@@H]1CN([C@H](C)CO)C(=O)Cc2cc(NC(=O)CCN3CCOCC3)ccc2O[C@@H]1CN(C)C(=O)Nc1ccccc1	nt	nt	nt	nt	i	nt
CO[C@@H]1CN(C)C(=O)c2ccc(NC(C)=O)cc2OC[C@H](C)N(C(=O)Cc2cccnc2)C[C@H]1C	nt	nt	nt	nt	i	nt
C(=N\N1CCN(C2c3ccccc3-c3ccccc32)CC1)/c1ccccn1	i	i	i	i	nt	i
O=C(Nc1ccc(-c2nc3ccccc3[nH]2)cc1)C1CCCO1 (stereo not drawn)	i	73.2	i	i	?	i
Cc1cccc(NC(=S)Nc2cccc3ccccc23)c1	i	i	i	i	i	i
CCOC(=O)c1ccc(Nc2nc(C)cc(C)n2)cc1	i	i	i	i	i	i
O=C1c2ccccc2-c2nnc(-c3ccc(O)cc3)cc21	i	i	i	i	i	i
CCOC(=O)N1CCC(NC(=O)c2ccc3c(c2)N(C)C(=O)/C(=C/c2cccc(OC)c2)S3)CC1	i	75	i	i	i	61
COc1cc(C(=O)O/N=C(\N)c2cccc([N+](=O)[O-])c2)cc(OC)c1OC	i	62	i	i	i	i
C[C@H]1CN([C@@H](C)CO)C(=O)c2cccc(NC(=O)c3nc4ccccc4s3)c2O[C@@H]1CN(C)S(=O)(=O)c1cn(C)cn1	nt	nt	nt	nt	i	nt
CC(C)C(NC(=O)OCc1ccccc1)C(=O)NC(Cc1c[nH]c2ccccc12)C(=O)O (stereo not drawn)	nt	i	nt	i	i	i
CCC1CCCCN1CC(=O)c1c(C)[nH]c2ccc(OC)cc12 (stereo not drawn)	i	85	i	i	i	i
CO[C@@H]1CN(C)C(=O)c2cc(NC(=O)c3cc(C)on3)ccc2OC[C@@H](C)N(C(=O)C2CCC2)C[C@H]1C	nt	nt	nt	nt	i	nt
COc1ccccc1NS(=O)(=O)c1cccc(NC(=O)Nc2ccc(Cl)cc2)c1	i	84	i	i	i	59
CCc1ccc2oc(C(=O)Nc3nonc3C)c(C)c2c1	i	i	i	i	i	i
CCCN(C)C[C@@H]1Oc2ncc(C#CCOC)cc2C(=O)N([C@@H](C)CO)C[C@@H]1C	nt	nt	nt	nt	i	nt
O=C(O)CCc1c(C(=O)O)[nH]c2ccccc12	i	68.9	i	i	i	nt
SMILES	HSP90 inh	TWEAK Fn14 block	EBV LMP1 NFkB	aDG glyco act	LGR2 antag	TROY NFkB inh
CCN1CCN(Cc2ccc(NC(=O)c3ccc(C)c(NC(=O)c4nccn4C)c3)cc2C(F)(F)F)CC1	nt	i	46.7	i	i	i
CS(=O)c1nc(-c2ccc(Br)cc2)cc(-c2ccccc2)c1C#N (stereo not drawn)	i	56	i	i	97	74
C=CCNc1nc(-c2sc(NC(=O)C(C)(C)C)nc2C)c(-n2cc(-c3ccccc3)nn2)s1	nt	58	nt	i	i	i
O=C(Cn1cc(/C=C\[N+](=O)[O-])c2ccccc21)Nc1ccccc1	i	i	i	i	67	i
C=CCn1c(O)c(N=NC(=S)Nc2ccccc2F)c2ccccc21	i	i	60	i	i	i
COc1ccc(CNc2oc(COc3ccccc3)nc2C#N)cc1	i	i	i	i	nt	i
CCC(=O)c1ccc(OCC(=O)Nc2cccc(S(=O)(=O)N3CCCCCC3)c2)cc1	nt	54.5	i	i	i	i
